Measured values taken from PubChem BioAssay (Tox21).
Results filed as inconclusive are left out. The source made the active and inactive calls. Unless noted, calls follow the shape of the dose curve; as a rule, active = well fitted curve in the direction sought with a large enough effect in the repeat runs; inconclusive = weak or mixed curves; inactive = flat fitted curve, though single readings scatter.

Key:
[1] = qHTS assay to test for compound auto fluorescence at 535 nm (green) in HEK293 cells (AID 720680)
[2] = qHTS assay to test for compound auto fluorescence at 460 nm (blue) in HEK293 cell free culture (AID 720681)
In short: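 Compounds were added to cell-free DMEM with 10% FBS and fluorescence read directly. The blue channel used 405 nm excitation and 460 nm emission, with triamterene as the reference fluorophore.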

[3] = qHTS assay to test for compound auto fluorescence at 535 nm (green) in HEK293 cell free culture (AID 720682)
In short: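 Cell-free medium (DMEM, 10% FBS) receives compound or DMSO by pintool. Plate read directly at Ex 485/Em 535 nm. Signal converted to fluorescein equivalency.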

[4] = qHTS assay to test for compound auto fluorescence at 590 nm (red) in HepG2 cell free culture (AID 720684)
In short: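 Rose Bengal sodium served as the reference for red signal. Test compounds were dispensed into serum-containing MEM (10% FBS) without cells, and plates were read at 540/590 nm.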

[5] = qHTS assay to test for compound auto fluorescence at 460 nm (blue) in HepG2 cell free culture (AID 720685); also: potency is read from the fitted curve at half-maximal effect
In short: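 Cell-free plates of MEM plus 10% FBS received 23 nL compound or DMSO vehicle; blue-channel (405/460 nm) intensity scored against triamterene as reference fluorophore.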

[6] = qHTS assay to test for compound auto fluorescence at 535 nm (green) in HepG2 cell free culture (AID 720686)
[7] = qHTS assay to test for compound auto fluorescence at 460 nm (blue) in HepG2 cells (AID 720687)
In short: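 HepG2 cells in MEM with 10% FBS, attached overnight at 37 C, were exposed to compound or DMSO for 1 hr at 37 C, 5% CO2. Blue fluorescence was read at 405/460 nm, with triamterene as reference fluorophore.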

[8] = molecular target: Glucocorticoid receptor (Homo sapiens) (UniProt P04150); assay: qHTS assay to identify small molecule agonists of the glucocorticoid receptor (GR) signaling pathway (AID 720691; active = well fitted activation curve with a large enough effect in the signal ratio in the repeat runs, not every such curve was filed as active; the % refers to the signal ratio)
In short: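 Measures GR pathway activation through a GRE-beta-lactamase reporter stably integrated in HeLa cells, with 18 h compound treatment at 37 C and fluorescence detection using a FRET substrate.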

[9] = molecular target: Glucocorticoid receptor (Homo sapiens) (UniProt P04150); assay: qHTS assay to identify small molecule antagonists of the glucocorticoid receptor (GR) signaling pathway (AID 720692; active = well fitted inhibition curve with a large enough effect in the signal ratio in the repeat runs, not every such curve was filed as active; the % refers to the signal ratio; also: potency is read from the fitted curve at half-maximal effect)
In short: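 Tox21 10K library screened in concentration-response for blockade of dexamethasone (5 nM final)-induced GRE-bla reporter activity in HeLa cells; 18 h treatment, fluorescence read.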

[10] = qHTS assay to test for compound auto fluorescence at 590 nm (red) in HEK293 cell free culture (AID 720683)
In short: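 Cell-free wells of DMEM with 10% FBS received compound, and intrinsic fluorescence was read at excitation/emission 540/590 nm. Values expressed as equivalence to Rose Bengal sodium.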
% is scaled to controls: 0 for no effect and ±100 for the full control effect; tags tell the direction and shape of the fitted curve or compound fluorescence and quenching.

Chain of Glucocorticoid receptor (Homo sapiens) (P04150 whole entry, looked up): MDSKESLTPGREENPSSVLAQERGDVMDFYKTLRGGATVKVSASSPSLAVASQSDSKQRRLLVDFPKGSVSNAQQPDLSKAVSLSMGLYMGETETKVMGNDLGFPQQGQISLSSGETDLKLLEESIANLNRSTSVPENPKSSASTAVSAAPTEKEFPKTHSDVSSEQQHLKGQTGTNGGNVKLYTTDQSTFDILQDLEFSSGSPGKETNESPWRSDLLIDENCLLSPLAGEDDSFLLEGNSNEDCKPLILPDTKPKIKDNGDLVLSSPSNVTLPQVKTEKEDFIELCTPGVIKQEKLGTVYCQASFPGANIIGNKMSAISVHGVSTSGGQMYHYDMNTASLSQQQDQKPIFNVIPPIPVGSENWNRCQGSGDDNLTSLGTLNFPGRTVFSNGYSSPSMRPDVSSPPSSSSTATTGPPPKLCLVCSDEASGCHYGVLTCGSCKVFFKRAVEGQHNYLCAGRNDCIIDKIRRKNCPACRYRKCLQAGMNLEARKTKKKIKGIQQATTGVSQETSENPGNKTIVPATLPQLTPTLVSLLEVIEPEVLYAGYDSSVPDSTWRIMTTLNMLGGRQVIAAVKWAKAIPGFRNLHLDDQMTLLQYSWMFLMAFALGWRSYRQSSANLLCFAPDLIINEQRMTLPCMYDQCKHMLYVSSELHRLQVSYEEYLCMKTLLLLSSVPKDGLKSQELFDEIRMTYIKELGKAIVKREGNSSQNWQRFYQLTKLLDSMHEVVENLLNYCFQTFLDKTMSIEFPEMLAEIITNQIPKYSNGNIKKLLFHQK

O=C(CCl)Nc1ccccc1
inactive: outcome [1] | Potency [2] | outcome [3] | outcome [4] | Potency [5] | outcome [6] | Potency [7]

FC(Cl)(Cl)Cl
inactive: outcome [1] | Potency [2] | outcome [3] | outcome [4] | Potency [5] | outcome [6] | Potency [7] | Potency [8]

CCOC(=O)C1(c2ccccc2)CCN(CCC(C#N)(c2ccccc2)c2ccccc2)CC1
inactive: outcome [1] | Potency [2] | outcome [3] | outcome [4] | Potency [5] | outcome [6] | Potency [7]

FC(F)(F)c1cccc(C2=CCN(CCc3ccc4ccccc4c3)CC2)c1
inactive: outcome [1] | Potency [2] | outcome [3] | outcome [4] | Potency [5] | outcome [6] | Potency [7] | Potency [8] | Potency [9]

CCCN(CCC)CCc1c[nH]c2ccccc12
inactive: outcome [1] | Potency [2] | outcome [3] | outcome [4] | Potency [5] | outcome [6] | Potency [7] | Potency [8] | Potency [9]

CCCCCCCCc1ccc(O)cc1
inactive: outcome [1] | Potency [2] | outcome [3] | outcome [4] | Potency [5] | outcome [6] | Potency [7]

NNC(=O)c1ccccc1
inactive: outcome [1] | Potency [2] | outcome [3] | outcome [4] | Potency [5] | outcome [6] | Potency [7] | Potency [8]

c1ccc2cc3c(cc2c1)-c1cccc2cccc-3c12
active: Potency [5] 1.41 µM [fluorescent]
inactive: outcome [1] | outcome [3] | outcome [10] | outcome [4] | outcome [6]

O=[N+]([O-])c1cc(C(F)(F)F)c(Cl)c([N+](=O)[O-])c1Cl
inactive: outcome [1] | Potency [2] | outcome [3] | outcome [4] | Potency [5] | outcome [6] | Potency [7]

CCCOCC(=Nc1ccc(Cl)cc1C(F)(F)F)n1ccnc1
inactive: outcome [1] | Potency [2] | outcome [3] | outcome [4] | Potency [5] | outcome [6] | Potency [7]

O=C(CBr)c1ccc(O)cc1
inactive: outcome [1] | Potency [2] | outcome [3] | outcome [10] | outcome [4] | Potency [5] | outcome [6] | Potency [7] | Potency [9]

S=C=Nc1cccc2ccccc12
inactive: outcome [1] | Potency [2] | outcome [3] | outcome [4] | Potency [5] | outcome [6] | Potency [7]
active: Potency [9] 17.2 µM

Clc1ccc(CSC(Cn2ccnc2)c2ccc(Cl)cc2Cl)cc1 (configuration not stated)
inactive: fluorescence, % of fluorescein [1] -0.0144% [at 18.6 µM] | fluorescence, % of fluorescent control [2] 0.0923% [at 18.6 µM] | activity change [3] -0.0182% [at 18.6 µM] | fluorescence, % of Rose Bengal [4] -0.065% [at 18.6 µM] | fluorescence, % of fluorescent control [5] 0.0769% [at 18.6 µM] | fluorescence, % of fluorescein control [6] -0.107% [at 18.6 µM] | fluorescence, % of fluorescent control [7] 0.0355% [at 18.6 µM]

CCC(C)c1cc([N+](=O)[O-])cc([N+](=O)[O-])c1OC(=O)C=C(C)C (configuration not stated)
active: Potency [9] 19.5 µM
inactive: outcome [1] | Potency [2] | outcome [3] | outcome [4] | Potency [5] | outcome [6] | Potency [7]

Cc1ccc(OP(=O)(Oc2ccccc2)Oc2ccccc2)cc1
inactive: outcome [1] | Potency [2] | outcome [3] | outcome [4] | Potency [5] | outcome [6] | Potency [7]

C=CC(=O)OCCCCOC(=O)C=C
active: Potency [9] 24.5 µM
inactive: outcome [1] | Potency [2] | outcome [3] | outcome [4] | Potency [5] | outcome [6] | Potency [7] | Potency [8]

CC(C)OC(=O)C(O)(c1ccc(Cl)cc1)c1ccc(Cl)cc1
active: Potency [9] 30.9 µM
inactive: outcome [1] | Potency [2] | outcome [3] | outcome [4] | Potency [5] | outcome [6] | Potency [7] | Potency [8]
